Source: the supplement of paper PMC10681739

target: RUNX1 (UniProt Q01196); experiment: RUNX1 binding intensity (PBM fluorescence) in presence of ETS1, normalised to RUNX1-only experiment (arbitrary fluorescence units); higher = stronger binding; details: RUNX1 concentration 2 nM; ETS1 concentration 25 nM
Protocol: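 Cooperative gcPBM on 36-bp genomic probes with neighbouring ETS1 and RUNX1 sites. Recombinant human RUNX1 (2 nM) was incubated alone or with ETS1 (25 nM) and detected with anti-RUNX1 antibody plus Alexa488 secondary. Values are medians over 4 replicate spots; the RUNX1+ETS1 data were normalised to the RUNX1-only data. The probes sit in constant array flanks that are not printed.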
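Note: Full-length recombinant human ETS1 or RUNX1 bound to double-stranded 36-bp genomic probes on microarrays, detected by protein-specific primary antibody and Alexa488 secondary, spot fluorescence as median of four replicate spots.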

Chain of RUNX1 (Q01196 whole entry): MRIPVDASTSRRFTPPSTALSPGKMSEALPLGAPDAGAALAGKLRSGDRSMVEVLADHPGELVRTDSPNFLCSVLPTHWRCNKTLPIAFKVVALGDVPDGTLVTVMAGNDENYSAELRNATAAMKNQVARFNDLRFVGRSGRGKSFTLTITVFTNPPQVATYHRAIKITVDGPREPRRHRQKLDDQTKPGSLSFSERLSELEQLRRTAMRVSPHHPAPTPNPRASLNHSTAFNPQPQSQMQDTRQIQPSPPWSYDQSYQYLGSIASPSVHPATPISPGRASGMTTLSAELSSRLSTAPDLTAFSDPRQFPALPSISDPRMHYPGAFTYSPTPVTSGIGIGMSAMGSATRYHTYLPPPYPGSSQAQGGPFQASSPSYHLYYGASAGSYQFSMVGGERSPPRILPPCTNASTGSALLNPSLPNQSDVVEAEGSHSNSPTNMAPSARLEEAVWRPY

| Sequence | RUNX1 binding intensity |
| --- | --- |
| GTTCATCCAGGAAACCCCAACCCAGTGCCGCAGTAT | 1080 |
| GTCCCACGCGACTTCCTGCGGGAAACATGGCGGCAT | 2170 |
| GGTGCCTGGGGAGGATGTGGGCTGACTGGGAGGGGT | 974 |
| ACAGATCCAAGGAAGCATATCCCGCAAGCAACTGTT | 875 |
| CAGGGCACCTCCTACTTCCCCCCGCAGATAACTACC | 906 |
| AATTGAGACAGGAAATGTTGGTTTGTGGTCAGGCAC | 3130 |
| CAGGCTCGCCACAGGGGAAGTGGTTAGGGCGGGTCC | 890 |
| ACACCCCAGGCAGGATGTGGTAGGGGTTGCCCCAGA | 2080 |
| GGACCGGAAGTAGGTTTCTACCCGACCGCATTTTAC | 2740 |
| GGTTTCCGGGTGAAAAAAAAAAAAAAAACCACGCCA | 1740 |
| GTTTTCAAGGCAGGAAGTGGCTGTGGTGGCACGGAG | 1570 |
| CTTAGGACTTCCCGTAGATGGTGGTCTGTGCTAAGG | 1050 |
| GAGGTGCCGGAAGCCAGTAGGTGGTTTTGGGTGCTA | 1180 |
| CCCGCCGGAAGGACGCGTCTGCGTCTCTGCGGCGAG | 955 |
| TGTAAGTCACTTCCTGTCGTGGTCAGGTCTCCTCTC | 2370 |
| GTTTCTCTGGCCAGGAAATTGAGGTTTCTGTTAGTC | 1660 |
| CCCCTCCCTGCTTCCTGTGTGGTGAGGGGTGATCAG | 1870 |
| CCCTCAGCGGAAGTGGAAGCTGTGGTTTCCAAAGGC | 3570 |
| TTGTCACGTCCGGCACGCCGCGAACCGCAAGGAACC | 2720 |
| CTTTCTGGTTTCCTTCCTTTTTGGTTTTGGTTTCAT | 2830 |

| Sequence | RUNX1 binding intensity |
| --- | --- |
| GCCACTATTTCCTGCCTTCTGCGGCTGAGAGTCCCA | 3520 |
| GCAGTCAGAAGGTGCGGATGCGGTAAGGTATGCGCT | 1270 |
| CCGCCGACACACTTCCGGCGGCCACCACAGGGTATT | 1910 |
| TGGCTTTGCAGAAGGAAGCTGTGGTTTCTGGTCTTC | 1010 |
| AGCTTCCTGTTTGGCCTTGCTGATGTCACCGCATTA | 2360 |
| GGACCGGAAGTTAAGGCGTTCGCGGCGTGTGGTAAG | 1560 |
| CCATCCAGGAAGCTTATGGTGCGACCGCAGTGTGCC | 1160 |
| TATTTCCTGTGCACAGAAGCAGCTGGGCCGCAGAGT | 1940 |
| GAATGACAGAAGCGGAAACCACATGAAAAAGGTGTT | 1360 |
| CCCAGCCGAGGGAGGAAGCCTGCGGTCACTGCCATC | 3190 |
| TAAGTGCAGGAAACGGCTGTGTGGGTGTCAGTGATT | 906 |
| AGCCACGGACTTCCGCCTACAGGTCGCCGCAGGTCC | 1700 |
| GACGGGAGCACCGGAAGCGGTCTTTCCCCGAGCGGA | 2370 |
| GTCTTACTTCCTGTCCCCGCCCACCGCGACTGTCTT | 3600 |
| AGGAAACCACAAGTTATTCCCTGCAAAGGTCTTGAT | 6430 |
| CCGGGAAACACGGGAGAGCGACCGAAACCGCAATCA | 4390 |
| CCTCACTAACATCCTGTTGAGGTGTCCCACAAACCA | 1490 |
| TTCAATCACAGGAAACAGACGTCACCCACAGACCTA | 983 |
| GGGCCCTTCCTGTGGCGCCTGCCGAGCTGTGGTTGG | 1380 |
| TTGTGCTTCCTGCTCATGAGATTGCTAGCGGTTACT | 1190 |
